# Experimental data from PubChem BioAssay (NCATS).
# Inconclusive results are not listed. Entries that show only a call come without a potency. Active and inactive are the calls of the source. Unless noted, calls follow the shape of the dose curve; as a rule, active = well fitted curve in the direction sought with a large enough effect; inconclusive = small, poorly fitted or top-dose-only effect, or another doubt; inactive = no such curve, though single readings can be large; an effect the other way counts as inactive or inconclusive.
# Columns and labels:
# [1] = qHTS Assay for Lipid Storage Modulators (AID 1519; calls by dose curve); details: Drosophila S3 cells, BODIPY lipid droplet/cell ratio, laser cytometry, cells loaded with oleic acid
# Outline: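 Cells seeded at 5,000 per well were treated with compounds over a concentration series and loaded with oleic acid (400 uM, as added). Lipid droplet fluorescence (488 nm excitation, 500-530 nm channel) was read by laser-scanning cytometry and normalized to 20 uM Triacsin C.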
# [2] = molecular target: Alpha-galactosidase A (Homo sapiens) (UniProt P06280); test: Counterscreen for Glucocerebrosidase Inhibitors: qHTS Assay for Human alpha-Galactosidase at pH 4.5 (AID 992); details: purified enzyme, fluorogenic substrate; series mostly up to 76.9 µM
# Alpha-galactosidase A (Homo sapiens), sequence (P06280 whole entry, looked up): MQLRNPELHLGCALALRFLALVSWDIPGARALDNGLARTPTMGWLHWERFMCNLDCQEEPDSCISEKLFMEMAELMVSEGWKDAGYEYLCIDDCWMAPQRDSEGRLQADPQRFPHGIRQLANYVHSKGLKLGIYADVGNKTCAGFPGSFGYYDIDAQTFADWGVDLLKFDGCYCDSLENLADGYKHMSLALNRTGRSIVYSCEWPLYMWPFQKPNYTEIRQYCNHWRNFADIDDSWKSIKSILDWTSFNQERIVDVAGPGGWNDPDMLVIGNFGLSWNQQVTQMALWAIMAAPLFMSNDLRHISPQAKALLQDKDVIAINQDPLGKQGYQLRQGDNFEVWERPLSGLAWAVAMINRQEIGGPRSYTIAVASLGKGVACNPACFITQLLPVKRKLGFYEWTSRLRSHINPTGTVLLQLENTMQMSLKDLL
# Outline: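 Quantitative HTS: compounds tested from 0.7 nM up to 77 uM against 2 nM enzyme with 80 uM 4-MU alpha-D-galactopyranoside. The 20 min room-temperature reaction is stopped with 1M NaOH/1M glycine, pH 10.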
# [3] = molecular target: alpha-glucosidase (Oryza sativa, rice) (UniProt Q653V4); test: Counterscreen for Glucocerebrosidase Inhibitors: qHTS Assay for Rice alpha-Glucosidase at pH 5.0 (AID 997); details: rice alpha-glucosidase enzyme activity; series mostly up to 76.9 µM
# Outline: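 Rice alpha-glucosidase (4 nM final) with 400 uM 4-methylumbelliferyl-alpha-D-glucopyranoside in citrate buffer pH 5.0, 20 min at room temperature, stopped at pH 10; fluorescence 365/440 nm, compounds 0.7 nM–77 uM, AC50 from Hill fits.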
# [4] = Validation of Assay for Modulators of Lamin A Splicing (AID 1459; active = well fitted curve in the direction sought with a large enough effect in the signal ratio; the % refers to the signal ratio;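 also: cells exposed to compound for two days before reading; ratio rise marks activators and ratio drop marks inhibitors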); details: Lamin A splicing dual RFP/GFP fluorescence reporter; series mostly up to 9.22 µM
# Outline: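 Dual-reporter HeLa S3 line (lamin A-EGFP minigene, DsRed2) treated with compounds 48 hrs, 0.5% DMSO final. Endpoint: EGFP/DsRed2 total intensity ratio from laser-scanning microplate cytometry.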
# [5] = molecular target: DNA repair nuclease/redox regulator APEX1 (Homo sapiens) (UniProt P27695); test: qHTS Validation Assay for Inhibitors of the Human Apurinic/apyrimidinic Endonuclease 1 (APE1) (AID 1705;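 also: TAMRA fluorescence gain over two minutes as APE1 cuts a quenched THF abasic duplex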); details: purified APE1 endonuclease activity, fluorescence, titration; series mostly up to 57.1 µM
# DNA repair nuclease/redox regulator APEX1 (Homo sapiens), sequence (P27695 whole entry, looked up): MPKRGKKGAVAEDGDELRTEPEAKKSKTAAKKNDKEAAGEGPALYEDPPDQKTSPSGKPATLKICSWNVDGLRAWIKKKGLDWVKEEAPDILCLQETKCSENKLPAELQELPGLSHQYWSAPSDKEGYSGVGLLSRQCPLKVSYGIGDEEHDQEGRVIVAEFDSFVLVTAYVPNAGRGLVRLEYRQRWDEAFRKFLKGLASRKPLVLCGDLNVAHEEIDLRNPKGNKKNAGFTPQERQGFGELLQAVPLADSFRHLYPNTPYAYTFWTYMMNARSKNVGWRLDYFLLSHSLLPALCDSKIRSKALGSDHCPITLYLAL
# Outline: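 Substrate: 50 nM final fluorophore/quencher THF-abasic duplex. Enzyme preincubated with compounds 15 min, RT. Progress derived from fluorescence difference, third minus first kinetic read.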
# [6] = Counterscreen for APE1 Inhibitors: Fluorescent Dye Displacement Validation Assay (AID 1707); details: fluorescent dye displacement from DNA; series mostly up to 57.1 µM
# Outline: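 Compounds are scored by their ability to displace Thiazole Orange (250 nM) from a 50 nM TAMRA-tagged duplex bearing a tetrahydrofuran abasic site. Buffer is 50 mM Tris-HCl pH7.5, 50mM NaCl, 2 mM MgCl2, 0.01% Tween-20.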
# [7] = measured here: cell count channel max response
# [8] = measured here: lipid channel max response
smiles,measurement,setting,value
Nc1cc(-c2ccncc2)c[nH]c1=O,"activity change, negative = inhibition",[1]; at 25.7 µM (top of the series),3.03% (inactive)
same,max response,[1]; [7],5.25%
same,max response,[1]; [8],9.64%
CN(C)C(N)=NCCC[C@H](N)C(=O)O,outcome,[2],inactive
same,outcome,[3],inactive
same,outcome,[4],inactive
same,Potency,[5],inactive
same,Potency,[6],inactive
CC(C)(C)NCC(O)COc1nsnc1N1CCOCC1 (centres undefined),outcome,[4],inactive
same,Potency,[6],inactive
NCCNC(=O)c1ncsc1-c1cccc(F)c1,outcome,[2],inactive
same,outcome,[3],inactive
same,outcome,[4],inactive
same,Potency,[6],inactive
COc1cc(NC(C)CCCN)c2ncccc2c1 (centres undefined),"activity change, negative = inhibition",[1]; at 57.5 µM (top of the series),7.1% (inactive)
same,max response,[1]; [7],14.8%
same,max response,[1]; [8],28.1%
O=C(O)Cc1ccc(-c2ccccc2)cc1,"activity change, negative = inhibition",[1]; at 25.7 µM (top of the series),1.48% (inactive)
same,max response,[1]; [7],-7.71%
same,max response,[1]; [8],-5.4%
O=C(O)CC[C@@H](C(=O)O)N1C(=O)c2ccccc2C1=O,outcome,[2],inactive
same,outcome,[3],inactive
same,outcome,[4],inactive
same,Potency,[5],inactive
same,Potency,[6],inactive
NO,outcome,[2],inactive
same,outcome,[3],inactive
same,outcome,[4],inactive
same,Potency,[6],inactive
c1ccc(-c2ccccn2)nc1,outcome,[2],inactive
same,outcome,[3],inactive
same,outcome,[4],inactive
same,Potency,[5],inactive
same,Potency,[6],inactive
CNCC[C@H](Oc1ccc(C(F)(F)F)cc1)c1ccccc1,outcome,[2],inactive
same,outcome,[3],inactive
same,outcome,[4],inactive
same,Potency,[6],inactive
O=C(Nc1ccccc1)c1cc([N+](=O)[O-])ccc1Cl,outcome,[2],inactive
same,outcome,[3],inactive
same,outcome,[4],inactive
same,Potency,[5],inactive
same,Potency,[6],inactive
N=C(N)N,"activity change, negative = inhibition",[1]; at 57.5 µM (top of the series),4.02% (inactive)
same,max response,[1]; [7],15.8%
same,max response,[1]; [8],23.8%
N=C(N)SCCc1ccc(CCSC(=N)N)cc1,outcome,[2],inactive
same,outcome,[3],inactive
same,outcome,[4],inactive
same,Potency,[6],inactive
O=C(O)/C=C/C(O)c1ccc(Cl)cc1 (centres undefined),outcome,[4],inactive
same,Potency,[6],inactive
O=C(O)[C@@H]1C[C@H](C(=O)O)N1,outcome,[4],inactive
same,Potency,[5],inactive
same,Potency,[6],inactive
Clc1ccc(N2CCN(Cc3c[nH]c4ncccc34)CC2)cc1,outcome,[2],inactive
same,outcome,[3],inactive
same,outcome,[4],inactive
same,Potency,[6],inactive
Fc1ccc(C(OCCCc2cnc[nH]2)c2ccc(F)cc2)cc1,outcome,[2],inactive
same,outcome,[3],inactive
same,outcome,[4],inactive
same,Potency,[5],inactive
same,Potency,[6],inactive
